Experiment [1] has as its target Bile acid receptor (Homo sapiens) (UniProt Q96RI1). As to the kind of experiment: ATG_IR1_CIS: Attagene CIS-FACTORIAL HepG2 Assay for human Nuclear Receptor Subfamily 1 Group H Member 4 (NR1H4), IR1 submotif (AID 2282946). The note with it: IR1 reporter transcription, actives raise or lower the signal. The method, boiled down: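 Fluorescence of capillary-separated, HpaI-digested RT-PCR reporter products gave IR1-element mRNA induction in HepG2 cells 24 h after dosing. Endogenous transcription factors drove the cis-regulated reporters; activity was fitted bidirectionally against DMSO.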

Experiment [2] is described as follows: ATG_GRE_CIS: Attagene CIS-FACTORIAL HepG2 Assay for human Glucocorticoid Response Elements (GRE) (AID 2282947). The following applies: HepG2 GRE cis-reporter, Attagene multiplex mRNA; actives raise or lower the signal. The method, boiled down:
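Read-out: fluorescent reporter-transcript fragments separated by capillary electrophoresis after RT-PCR. Transiently transfected HepG2 cells carrying cis-element-driven reporter units were dosed for 24 h; gain or loss of signal fitted against DMSO control.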

A short description of experiment [3]: ATG_ISRE_CIS: Attagene CIS-FACTORIAL HepG2 Assay for human Interferon Regulatory Factor 1 (IRF1) binding to an Interferon-Stimulated Response Element (ISRE) (AID 2282948). The note with it: HepG2 ISRE cis-reporter (Attagene), mRNA transcription readout; actives raise or lower the signal. The method, boiled down: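 Endogenous transcription factor activity read as reporter transcript abundance via RT-PCR and capillary electrophoresis. HepG2 cells transiently transfected, 24 h chemical exposure. Gain or loss fitted against DMSO baseline.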

Experiment [4] can be described thus: ATG_M_32_CIS: Attagene CIS-FACTORIAL HepG2 Assay for M32 Transcription Factor (Internal Marker) (AID 2282949).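 Note: background control marker of the multiplexed CIS panel rather than a real target.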 The following applies: HepG2 Attagene cis-factorial M32 reporter, mRNA; actives raise or lower the signal. The method, boiled down: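 Using DMSO as baseline, bidirectional curve fits were applied to reporter mRNA signals. These came from transiently transfected HepG2 cells exposed for 24 h, with RNA analysed by RT-PCR, FAM primer extension, HpaI digestion and CE.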

The nature of experiment [5]: ATG_M_06_CIS: Attagene CIS-FACTORIAL HepG2 Assay for M06 Transcription Factor (Internal Marker) (AID 2282950). The note with it: HepG2 Attagene CIS-FACTORIAL M06 internal marker reporter; actives raise or lower the signal. The method, boiled down:
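One of many multiplexed endpoints: HepG2 reporter mRNA after 24 h dosing, detected by RT-PCR and capillary electrophoresis fluorescence; gain or loss of signal analysed against DMSO.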

The target of experiment [6] is Hypoxia-inducible factor 1-alpha (Homo sapiens) (UniProt Q16665). As to the kind of experiment: ATG_HIF1a_CIS: Attagene CIS-FACTORIAL HepG2 Assay for human Hypoxia Inducible Factor 1 (HIF1A) (AID 2282951). The note with it: HepG2 Attagene cis-factorial HIF1a reporter transcription; actives raise or lower the signal. The method in brief: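 In this multiplexed cell assay, HepG2 cells bearing transfected cis reporters are dosed for 24 h and reporter mRNA is read by RT-PCR plus capillary electrophoresis; signal increases and decreases are both scored against DMSO.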
Chain of Hypoxia-inducible factor 1-alpha (Homo sapiens) (Q16665 whole entry, looked up): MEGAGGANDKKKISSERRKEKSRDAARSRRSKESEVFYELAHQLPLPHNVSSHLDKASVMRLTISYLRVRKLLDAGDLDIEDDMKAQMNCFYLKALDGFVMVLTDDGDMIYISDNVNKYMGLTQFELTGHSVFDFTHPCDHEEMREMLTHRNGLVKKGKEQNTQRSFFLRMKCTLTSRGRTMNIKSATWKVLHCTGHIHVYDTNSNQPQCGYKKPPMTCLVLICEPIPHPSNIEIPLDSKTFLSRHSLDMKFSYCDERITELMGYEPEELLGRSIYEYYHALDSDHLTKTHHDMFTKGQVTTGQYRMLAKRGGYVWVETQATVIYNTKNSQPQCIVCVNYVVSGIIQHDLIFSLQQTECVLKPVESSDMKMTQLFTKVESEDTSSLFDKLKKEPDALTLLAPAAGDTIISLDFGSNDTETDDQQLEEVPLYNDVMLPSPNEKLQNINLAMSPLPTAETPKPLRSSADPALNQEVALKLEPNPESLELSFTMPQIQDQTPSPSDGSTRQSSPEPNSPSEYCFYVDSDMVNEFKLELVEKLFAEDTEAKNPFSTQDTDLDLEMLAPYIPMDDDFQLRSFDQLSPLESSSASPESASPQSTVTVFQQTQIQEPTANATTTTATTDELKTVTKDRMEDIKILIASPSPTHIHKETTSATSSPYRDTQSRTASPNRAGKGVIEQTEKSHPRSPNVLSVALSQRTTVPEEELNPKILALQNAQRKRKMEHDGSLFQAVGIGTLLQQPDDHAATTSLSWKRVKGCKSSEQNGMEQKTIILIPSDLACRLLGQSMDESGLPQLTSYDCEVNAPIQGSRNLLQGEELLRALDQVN

For experiment [7], the target named is Hepatocyte nuclear factor 6 (Homo sapiens) (UniProt Q9UBC0). Briefly: ATG_HNF6_CIS: Attagene CIS-FACTORIAL HepG2 Assay for human Hepatocyte Nuclear Factor 6 (HNF6) (AID 2282952). The following applies: HepG2 Attagene cis-factorial HNF6 reporter transcription; actives raise or lower the signal. The method, boiled down: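 Activity values derive from bidirectional fitting against DMSO of reporter mRNA levels, measured by capillary electrophoresis of labelled RT-PCR products from HepG2 cells exposed 24 h.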
Chain of Hepatocyte nuclear factor 6 (Homo sapiens) (Q9UBC0 whole entry, looked up): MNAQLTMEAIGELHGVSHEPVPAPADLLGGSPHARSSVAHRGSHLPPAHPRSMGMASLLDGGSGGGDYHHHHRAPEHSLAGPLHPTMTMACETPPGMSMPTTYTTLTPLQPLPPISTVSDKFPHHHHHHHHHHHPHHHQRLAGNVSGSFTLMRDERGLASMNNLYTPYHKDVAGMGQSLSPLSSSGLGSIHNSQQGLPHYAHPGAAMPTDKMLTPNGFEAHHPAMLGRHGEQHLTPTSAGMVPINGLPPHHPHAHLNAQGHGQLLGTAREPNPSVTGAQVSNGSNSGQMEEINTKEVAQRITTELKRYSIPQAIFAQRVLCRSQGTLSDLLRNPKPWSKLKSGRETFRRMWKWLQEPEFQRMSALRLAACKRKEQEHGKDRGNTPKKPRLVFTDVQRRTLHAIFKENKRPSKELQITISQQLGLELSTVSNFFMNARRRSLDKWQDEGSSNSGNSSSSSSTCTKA

Experiment [8] deals with Heat shock factor protein 1 (Homo sapiens) (UniProt Q00613). As to the kind of experiment: ATG_HSE_CIS: Attagene CIS-FACTORIAL HepG2 Assay for human Heat Shock Transcription Factor 1 (HSE) (AID 2282953). The note with it: HepG2 HSE cis-reporter, Attagene RNA transcription; actives raise or lower the signal. The method, boiled down: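 Using HepG2 with transfected cis-driven reporter constructs, compound effects on endogenous factor activity are scored as reporter mRNA change at 24 h. Detection: RT-PCR, HpaI digestion, capillary electrophoresis; bidirectional fitting to DMSO.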
Chain of Heat shock factor protein 1 (Homo sapiens) (Q00613 whole entry, looked up): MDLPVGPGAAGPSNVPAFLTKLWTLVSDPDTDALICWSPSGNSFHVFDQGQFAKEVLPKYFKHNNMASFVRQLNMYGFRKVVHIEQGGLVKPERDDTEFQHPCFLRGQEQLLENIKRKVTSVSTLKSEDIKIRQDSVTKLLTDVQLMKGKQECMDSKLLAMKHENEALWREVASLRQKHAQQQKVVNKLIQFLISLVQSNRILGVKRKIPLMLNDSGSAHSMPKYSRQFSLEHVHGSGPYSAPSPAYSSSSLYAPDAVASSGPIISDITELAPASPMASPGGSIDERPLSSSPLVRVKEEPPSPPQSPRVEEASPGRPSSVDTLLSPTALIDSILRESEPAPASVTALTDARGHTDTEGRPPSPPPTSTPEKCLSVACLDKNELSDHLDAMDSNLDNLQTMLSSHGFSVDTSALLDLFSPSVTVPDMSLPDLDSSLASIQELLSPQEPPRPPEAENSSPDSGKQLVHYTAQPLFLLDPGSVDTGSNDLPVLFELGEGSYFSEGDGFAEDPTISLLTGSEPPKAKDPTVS

Experiment [9] is described as follows: ATG_MRE_CIS: Attagene CIS-FACTORIAL HepG2 Assay for human Metal Responsive Element (MRE) (AID 2282954). The note with it: HepG2 MRE cis-reporter transcription, Attagene multiplex; actives raise or lower the signal. The method, boiled down:
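RT-PCR/capillary electrophoresis readout of reporter mRNA, 24 h post-dosing, in HepG2 cells transfected with multiplexed cis-regulated reporter constructs. Gain or loss of signal fitted bidirectionally against DMSO baseline.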

Experiment [10] has as its target Paired box protein Pax-6 (Homo sapiens) (UniProt P26367). Briefly: ATG_Pax6_CIS: Attagene CIS-FACTORIAL HepG2 Assay for human Paired Box 6 (PAX6) (AID 2282956). The note with it: HepG2 CIS-FACTORIAL PAX6 reporter transcription, RNA readout; actives raise or lower the signal. The method in brief: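 Read-out is reporter transcript level, measured by RT-PCR with fluorescent primer extension and capillary electrophoresis after 24 h dosing of transfected HepG2 cells. Activity in either direction fitted relative to DMSO control.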

A short description of experiment [11]: ATG_PXRE_CIS: Attagene CIS-FACTORIAL HepG2 Assay for human Pregnane X Receptor Element (PXRE) (AID 2282957). The following applies: HepG2 Attagene CIS-FACTORIAL PXRE reporter, mRNA; actives raise or lower the signal. The method in brief: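 Fluorescent capillary electrophoresis of amplified reporter cDNA gave the signal, collected 24 h after dosing HepG2 cells that held transfected cis-element reporter constructs.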

The nature of experiment [12]: ATG_Sox_CIS: Attagene CIS-FACTORIAL HepG2 Assay for human SRY-box transcription factor (SOX) (AID 2282960). The note with it: HepG2 Attagene cis-factorial SOX reporter, mRNA; actives raise or lower the signal. The method in brief: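 After 24 h of chemical treatment, transfected HepG2 reporter cells are lysed for total RNA. Transcript levels come from RT-PCR with labelled primer extension and capillary electrophoresis, analysed bidirectionally versus DMSO.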

Experiment [13] has as its target Transcription factor Sp1 (Homo sapiens) (UniProt P08047). Briefly: ATG_Sp1_CIS: Attagene CIS-FACTORIAL HepG2 Assay for human Specificity Protein 1 (Sp1) (AID 2282961). The note with it: HepG2 Sp1 cis-reporter transcription, actives raise or lower the signal. The method in brief: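 Sp1-driven reporter mRNA, read as capillary electrophoresis fluorescence after RT-PCR, in transiently transfected HepG2 cells dosed for 24 h; signal change in either direction relative to DMSO.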

Experiment [14] in a line: ATG_SREBP_CIS: Attagene CIS-FACTORIAL HepG2 Assay for human Sterol Regulatory Element Binding (SREBP) (AID 2282962). The following applies: HepG2 Attagene cis-factorial SREBP reporter, mRNA; actives raise or lower the signal. The method in brief:
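Endogenous SREBP activity read as cis-element-driven reporter transcript in transiently transfected HepG2, 24 h post-dosing; quantified via RT-PCR plus capillary electrophoresis of fluorescent fragments. Gain or loss of signal fitted relative to DMSO baseline.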

Experiment [15] addresses Signal transducer and activator of transcription 3 (Homo sapiens) (UniProt P40763). As to the kind of experiment: ATG_STAT3_CIS: Attagene CIS-FACTORIAL HepG2 Assay for human Signal Transducer and Activator of Transcription 3 (STAT3) (AID 2282963). The note with it: HepG2, Attagene cis-factorial STAT3 reporter transcription; actives raise or lower the signal. The method in brief: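 Readout: fluorescent reporter mRNA fragments resolved by capillary electrophoresis. Setup: HepG2 transfected with MRTUs reporting endogenous transcription-factor activity, dosed 24 h. Gain or loss of signal fitted bidirectionally against DMSO control.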

Experiment [16] can be described thus: ATG_TA_CIS: Attagene CIS-FACTORIAL HepG2 Assay for human TA Basal Promoter (AID 2282964). The note with it: HepG2 Attagene CIS-factorial TA basal promoter reporter; actives raise or lower the signal. The method, boiled down: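 Transient MRTU transfection of HepG2 preceded 24 h compound exposure. Reporter mRNA levels were then read by RT-PCR with capillary electrophoresis, and this background-control endpoint was fitted bidirectionally to DMSO.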

Experiment [17] in a line: ATG_TCF_b_cat_CIS: Attagene CIS-FACTORIAL HepG2 Assay for human T-Cell-Factor with beta-catenin (TCF/b-cat) (AID 2282965). The note with it: HepG2 TCF/beta-catenin cis-reporter transcription, actives raise or lower the signal. The method in brief: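 Cells of the HepG2 line carry transiently transfected reporter units whose promoters respond to endogenous factors. Twenty-four hours post-dosing, reporter mRNA induction is measured by fluorescent RT-PCR and capillary electrophoresis, with DMSO as baseline.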

The nature of experiment [18]: ATG_PPRE_CIS: Attagene CIS-FACTORIAL HepG2 Assay for human Peroxisome Proliferator-activated Response Element (PPRE) (AID 2282958). The note with it: HepG2 PPRE cis-element reporter, Attagene transcription factor profiling; actives raise or lower the signal. The method in brief:
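Multiplexed reporter transcription units under cis-regulatory promoters were transfected into HepG2 cells to capture endogenous factor activity. A 24 h incubation preceded RNA isolation and fluorescent RT-PCR fragment analysis.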

Experiment [19] can be described thus: ATG_PBREM_CIS: Attagene CIS-FACTORIAL HepG2 Assay for human Phenobarbital-responsive Enhancer Module (PBREM) (AID 2282955). The following applies: HepG2 PBREM cis-reporter, Attagene multiplexed transcription; actives raise or lower the signal. The method, boiled down: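 After a 24 h incubation with test chemical, transfected HepG2 cells yield total RNA; reporter-specific RT-PCR products are fluorescently labelled, HpaI-digested and resolved by capillary electrophoresis against ROX size standards.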

Experiment [20] in a line: ATG_RORE_CIS: Attagene CIS-FACTORIAL HepG2 Assay for human RAR-related Orphan Receptor Element (RORE) (AID 2282959). The following applies: HepG2 Attagene cis-factorial RORE reporter, mRNA; actives raise or lower the signal. The method in brief:
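Fluorescence intensity of reporter-specific cDNA fragments, separated by capillary electrophoresis, gives the signal. Source: HepG2 liver cells transiently transfected with cis-element reporters and exposed 24 h; DMSO-normalized bidirectional fit.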

The source made the active and inactive calls. Rule for the calls: active = hit-call score of the fitted dose curve at least 0.9, where 1 is the maximum; inactive = score below 0.9.

Chain of Signal transducer and activator of transcription 3 (Homo sapiens) (P40763 whole entry, looked up, the tested form may be a part): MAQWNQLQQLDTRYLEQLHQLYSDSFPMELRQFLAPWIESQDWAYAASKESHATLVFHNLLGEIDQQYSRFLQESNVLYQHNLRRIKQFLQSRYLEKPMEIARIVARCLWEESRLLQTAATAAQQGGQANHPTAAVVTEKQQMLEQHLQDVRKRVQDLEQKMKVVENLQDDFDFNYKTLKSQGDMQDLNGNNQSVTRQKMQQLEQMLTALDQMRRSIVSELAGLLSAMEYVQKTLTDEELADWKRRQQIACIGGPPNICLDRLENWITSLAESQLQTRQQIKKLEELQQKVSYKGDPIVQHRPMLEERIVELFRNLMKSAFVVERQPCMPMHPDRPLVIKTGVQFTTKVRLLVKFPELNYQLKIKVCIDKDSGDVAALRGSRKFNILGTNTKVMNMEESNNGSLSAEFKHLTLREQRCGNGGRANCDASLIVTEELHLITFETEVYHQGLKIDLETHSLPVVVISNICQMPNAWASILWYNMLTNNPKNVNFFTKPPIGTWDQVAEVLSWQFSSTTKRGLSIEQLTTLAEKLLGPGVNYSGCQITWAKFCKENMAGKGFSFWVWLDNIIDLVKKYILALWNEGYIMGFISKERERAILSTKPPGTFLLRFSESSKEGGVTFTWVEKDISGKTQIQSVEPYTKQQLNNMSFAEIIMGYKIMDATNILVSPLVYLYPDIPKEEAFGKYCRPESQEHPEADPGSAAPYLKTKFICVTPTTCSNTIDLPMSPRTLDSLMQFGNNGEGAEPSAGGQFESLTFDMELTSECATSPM
Chain of Paired box protein Pax-6 (Homo sapiens) (P26367 whole entry, looked up): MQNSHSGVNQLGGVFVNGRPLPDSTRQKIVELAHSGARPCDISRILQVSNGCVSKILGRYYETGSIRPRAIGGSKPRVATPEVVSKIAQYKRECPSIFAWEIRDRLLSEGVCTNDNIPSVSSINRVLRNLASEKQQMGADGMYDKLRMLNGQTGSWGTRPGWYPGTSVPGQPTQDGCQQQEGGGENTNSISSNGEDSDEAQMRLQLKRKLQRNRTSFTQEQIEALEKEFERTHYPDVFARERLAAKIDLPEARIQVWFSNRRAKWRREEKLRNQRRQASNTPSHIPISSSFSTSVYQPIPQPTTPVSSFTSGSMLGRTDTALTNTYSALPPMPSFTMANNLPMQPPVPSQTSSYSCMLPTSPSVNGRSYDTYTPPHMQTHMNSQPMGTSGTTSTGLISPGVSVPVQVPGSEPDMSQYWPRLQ
Chain of Bile acid receptor (Homo sapiens) (Q96RI1 whole entry, looked up): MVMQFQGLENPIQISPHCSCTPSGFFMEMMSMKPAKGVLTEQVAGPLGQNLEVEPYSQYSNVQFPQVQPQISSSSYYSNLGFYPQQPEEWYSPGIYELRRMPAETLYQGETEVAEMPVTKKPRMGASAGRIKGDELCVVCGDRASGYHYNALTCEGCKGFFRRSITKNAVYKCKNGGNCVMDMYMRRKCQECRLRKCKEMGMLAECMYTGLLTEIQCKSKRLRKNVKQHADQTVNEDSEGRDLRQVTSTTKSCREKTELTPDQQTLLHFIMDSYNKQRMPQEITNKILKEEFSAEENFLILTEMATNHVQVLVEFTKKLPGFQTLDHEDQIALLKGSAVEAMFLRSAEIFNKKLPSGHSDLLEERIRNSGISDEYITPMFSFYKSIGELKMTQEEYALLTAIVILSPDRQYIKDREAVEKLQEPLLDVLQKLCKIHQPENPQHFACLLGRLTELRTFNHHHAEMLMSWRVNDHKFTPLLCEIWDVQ
Chain of Transcription factor Sp1 (Homo sapiens) (P08047 whole entry, looked up): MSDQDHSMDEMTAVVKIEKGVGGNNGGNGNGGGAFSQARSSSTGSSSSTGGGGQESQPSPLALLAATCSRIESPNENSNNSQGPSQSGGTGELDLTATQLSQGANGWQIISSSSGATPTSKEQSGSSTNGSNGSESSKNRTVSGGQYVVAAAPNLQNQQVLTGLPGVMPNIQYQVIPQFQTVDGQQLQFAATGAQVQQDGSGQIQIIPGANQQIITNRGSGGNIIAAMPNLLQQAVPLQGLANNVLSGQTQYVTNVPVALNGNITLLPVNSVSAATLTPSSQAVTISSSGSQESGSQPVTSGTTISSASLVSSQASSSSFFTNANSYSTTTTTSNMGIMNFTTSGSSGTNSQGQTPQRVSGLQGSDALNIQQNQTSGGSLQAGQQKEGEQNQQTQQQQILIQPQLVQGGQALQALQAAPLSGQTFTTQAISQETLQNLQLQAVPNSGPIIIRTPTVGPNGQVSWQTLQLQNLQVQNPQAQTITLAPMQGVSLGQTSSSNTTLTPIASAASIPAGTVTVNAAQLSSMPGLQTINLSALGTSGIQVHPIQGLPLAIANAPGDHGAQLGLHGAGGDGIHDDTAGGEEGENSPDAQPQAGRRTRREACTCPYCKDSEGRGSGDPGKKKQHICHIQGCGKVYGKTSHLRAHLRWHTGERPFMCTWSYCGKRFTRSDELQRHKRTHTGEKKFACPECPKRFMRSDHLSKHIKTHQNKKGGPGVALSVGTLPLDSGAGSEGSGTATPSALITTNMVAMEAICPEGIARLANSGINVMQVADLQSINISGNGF

Regarding `CC(C)c1ccccc1O`, the result in [1], in [2], in experiment [3], in [4], in [5] and in [6] was inactive. Further, the compound was classed as inactive in experiment [7], in experiment [8], in experiment [9], in experiment [10], in experiment [12] and in [13]. Also, the call in [14], in experiment [15], in [16] and in [17] was inactive. Also, the AC50 in experiment [11] was 81.1 µM (active).

Regarding `Cc1ccc(S(N)(=O)=O)cc1`, the call in experiment [1], in experiment [2], in experiment [3], in experiment [4], in experiment [5] and in experiment [6] was inactive. Besides, the outcome in [7], in [8], in [9], in experiment [11], in [18] and in experiment [12] was inactive. For the same compound, the compound was classed as inactive in [13], in experiment [15], in experiment [16] and in experiment [17].

For the compound `CC(=O)O[C@@H]1CC2CCC1(C)C2(C)C` (some centres undefined), the compound was classed as inactive in [1], in [2], in experiment [3], in experiment [4], in [5] and in experiment [6]. In addition, the compound was called inactive in experiment [7], in experiment [9], in [19], in experiment [10], in experiment [11] and in [20]. For the same compound, the compound was called inactive in experiment [12], in experiment [13], in [14], in experiment [15] and in experiment [16].

Consider `CCCC1O[C@@H]2C[C@H]3[C@@H]4CCC5=CC(=O)C=C[C@]5(C)[C@H]4[C@@H](O)C[C@]3(C)[C@]2(C(=O)CO)O1` (some centres undefined), for which the AC50 was 100 µM (active) in [1]; 0.0815 µM (active) in [2]; 137 µM (active) in [3]; 4.12 µM (active) in experiment [11]; 100 µM (active) in [17]. In addition, the compound was called inactive in experiment [4], in experiment [5], in [7], in experiment [8], in experiment [9] and in experiment [19]. Further, the call in experiment [10], in experiment [18], in experiment [20], in experiment [12], in [13] and in experiment [14] was inactive. In addition, the result in experiment [15] and in experiment [16] was inactive.

As a reminder, the AC50 is the midpoint of the concentration-response curve, whichever way the signal moves.

Values taken from PubChem BioAssay (EPA / NIEHS).
